Screen size: about 310,000 compounds; about 14,000 (4.5%) showed an effect of 50% or more. The effect is printed as a negative number. The sample as a whole holds a higher share of strong results than the screen did.
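Also: peak tail current of the secondary pulse compared with the same well before compound.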

For this test, the target named is human ether-à-go-go-related gene (hERG) potassium channel (human, UniProt Q12809). As to the kind of experiment: primary screen, population patch clamp on CHO cells stably expressing hERG; higher = less effect of the substance.
Sequence of human ether-à-go-go-related gene (hERG) potassium channel (Q12809 whole entry, looked up): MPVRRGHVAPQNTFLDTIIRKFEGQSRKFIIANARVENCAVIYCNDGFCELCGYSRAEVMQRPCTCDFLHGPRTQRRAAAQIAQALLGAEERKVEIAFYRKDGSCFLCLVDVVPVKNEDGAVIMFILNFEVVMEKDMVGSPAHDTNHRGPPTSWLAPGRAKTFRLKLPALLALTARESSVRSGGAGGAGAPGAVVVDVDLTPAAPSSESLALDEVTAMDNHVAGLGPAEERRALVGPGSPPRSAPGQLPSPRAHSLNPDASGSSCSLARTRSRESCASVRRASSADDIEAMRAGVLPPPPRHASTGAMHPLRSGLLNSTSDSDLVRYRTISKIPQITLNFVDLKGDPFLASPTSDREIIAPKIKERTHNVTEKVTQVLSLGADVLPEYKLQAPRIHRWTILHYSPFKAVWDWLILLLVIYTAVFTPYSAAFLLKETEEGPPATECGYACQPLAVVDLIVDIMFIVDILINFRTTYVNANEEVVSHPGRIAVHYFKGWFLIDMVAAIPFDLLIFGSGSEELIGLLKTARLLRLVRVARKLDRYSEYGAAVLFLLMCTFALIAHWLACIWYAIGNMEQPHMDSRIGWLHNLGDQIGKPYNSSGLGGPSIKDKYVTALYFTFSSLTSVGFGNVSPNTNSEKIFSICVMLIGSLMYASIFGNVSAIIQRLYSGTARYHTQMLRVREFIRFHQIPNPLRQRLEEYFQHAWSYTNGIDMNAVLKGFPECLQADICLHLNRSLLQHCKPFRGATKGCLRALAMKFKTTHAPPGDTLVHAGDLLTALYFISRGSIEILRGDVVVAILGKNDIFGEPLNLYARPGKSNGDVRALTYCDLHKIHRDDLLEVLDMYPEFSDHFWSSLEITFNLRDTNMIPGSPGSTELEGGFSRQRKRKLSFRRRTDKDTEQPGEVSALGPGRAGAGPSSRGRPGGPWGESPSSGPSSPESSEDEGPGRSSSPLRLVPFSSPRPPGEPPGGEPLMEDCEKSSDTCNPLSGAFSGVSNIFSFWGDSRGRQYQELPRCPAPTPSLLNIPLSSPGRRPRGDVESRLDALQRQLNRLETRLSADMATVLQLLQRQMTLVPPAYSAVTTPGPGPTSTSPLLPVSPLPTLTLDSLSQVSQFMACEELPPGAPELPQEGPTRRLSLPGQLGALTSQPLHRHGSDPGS
On to `COc1ccccc1/C=C1\SC(=O)N(CC(=O)N(C)C2CCS(=O)(=O)C2)C1=O` (stereo not drawn), for which the “hERG current change (%, negative = inhibition) at 10uM” value stood at 11.5%.

With `CCC[N+]1(CC#CC(O)(c2ccccc2)C2CCCCC2)CCCCC1.[Br-]` (stereo not drawn), the “hERG current change (%, negative = inhibition) at 10uM” value is reported as 12.1%.

In the case of `Oc1ccccc1N1CCN(c2ncccn2)CC1`, the “hERG current change (%, negative = inhibition) at 10uM” value was 10.4%.

For `CSc1nc(-c2ccccc2)nc(N2CCCC2)c1C(C)=O`, the “hERG current change (%, negative = inhibition) at 10uM” value turned out to be -10.8%.

With `Cl.c1ccc(-c2nc(NCc3ccco3)c3ccccc3n2)cc1`, the “hERG current change (%, negative = inhibition) at 10uM” value is given as -33.4%.

Regarding `CCCn1ncc([C@@H]2C[C@H]3CN(Cc4cccc(Cl)c4)C(=O)[C@]34CCCN24)c1C`, the “hERG current change (%, negative = inhibition) at 10uM” value came out at -43.6%.

`CCCC(=O)c1ccc(N2CCN(C(=O)OCC)CC2)c(F)c1`: the “hERG current change (%, negative = inhibition) at 10uM” value came to -14.2%.

`O=C(CNc1cccc2ccccc12)N/N=C/c1cccc(Oc2ccccc2)c1`: the “hERG current change (%, negative = inhibition) at 10uM” value is recorded as 18.2%.

Consider `COC(=O)C1=C(C(=O)OC)[C@@H]2N(C)c3ccccc3[C@@]23C[C@@H](C(=O)OC)N(C(=O)C2CCC2)C3=N1`, for which the “hERG current change (%, negative = inhibition) at 10uM” value is on record as -29.7%.

As to `COc1cc2c(cc1OC)C(C)N(C(=O)C(NC(=O)c1ccccc1)C(C)C)CC2` (stereo not drawn), the “hERG current change (%, negative = inhibition) at 10uM” value was determined as 7.1%.

`CC1CCN(CCOc2ccc(Cl)c(Cl)c2)CC1`: the “hERG current change (%, negative = inhibition) at 10uM” value turned out to be -46.3%.

Turning to `Cc1cc(C)c(NC(=O)CSc2ccc(-c3ccccn3)nn2)c(C)c1`, the “hERG current change (%, negative = inhibition) at 10uM” value is listed as 17.9%.

Turning to `Cc1ccc(CN(C)CC(=O)Nc2ccccc2C(=O)NC2CC2)o1`, the “hERG current change (%, negative = inhibition) at 10uM” value is -7.18%.

With `COc1cc(C(=O)NCC(c2cccnc2)N2CCN(C)CC2)cc(OC)c1OC` (stereo not drawn), the “hERG current change (%, negative = inhibition) at 10uM” value was 12.9%.

In the case of `O=C(Nc1ccccc1)/C(=C/c1ccc(F)cc1)NC(=O)c1ccco1`, the “hERG current change (%, negative = inhibition) at 10uM” value is -2.63%.

On to `Cc1ccc(Nc2ncccc2C(N)=O)cc1`, for which the “hERG current change (%, negative = inhibition) at 10uM” value is 19.5%.

On to `Cc1ccc(NCC(=O)N/N=C\c2cccc(O)c2)cc1`, for which the “hERG current change (%, negative = inhibition) at 10uM” value is listed as 1.98%.

Take `O=C(CCS(=O)(=O)c1cccc2nonc12)N1CCOCC1`: the “hERG current change (%, negative = inhibition) at 10uM” value is on record as 14.6%.

As for `CCCCC(=O)NC(=S)Nc1cc(C(=O)O)ccc1Cl`, the “hERG current change (%, negative = inhibition) at 10uM” value is recorded as 11.2%.

Turning to `COc1ccc2[nH]cc(CCNC(=O)Cc3ccc(Cl)cc3)c2c1`, the “hERG current change (%, negative = inhibition) at 10uM” value worked out at 2.05%.

`O=C(Nc1ccc(-c2nnn(CC(=O)N3CCN(C(=O)c4ccco4)CC3)n2)cc1)c1ccccc1F`: the “hERG current change (%, negative = inhibition) at 10uM” value is given as -53.2%.

For `Cc1ccccc1OCC(O)CN1CCCCC1.Cl` (stereo not drawn), the “hERG current change (%, negative = inhibition) at 10uM” value is recorded as 9.68%.

Consider `Cc1c(Cl)c([N+](=O)[O-])nn1CCCC(=O)Nc1ccc(Cl)cc1Cl`, for which the “hERG current change (%, negative = inhibition) at 10uM” value was -45.1%.

As for `CCOC(=O)CSc1nc(C)c2ccccc2n1`, the “hERG current change (%, negative = inhibition) at 10uM” value is 0.921%.

Take `O=C1CCCN1CCCNc1ncnc2sccc12`: the “hERG current change (%, negative = inhibition) at 10uM” value is on record as 3.29%.

For `Cc1cccc(NC(=S)NC(C)C(c2ccccc2)N2CCN(C)CC2)c1C` (stereo not drawn), the “hERG current change (%, negative = inhibition) at 10uM” value was -50%.

As for `Cc1ccc(NC(=O)CSc2nc(=O)n(CCCN(C)C)c3c2CCC3)c(C)c1`, the “hERG current change (%, negative = inhibition) at 10uM” value is on record as -50.6%.

Turning to `CC(=O)Nc1ccc(CN2CCCC(CCC(=O)NCc3ccccc3F)C2)cc1` (stereo not drawn), the “hERG current change (%, negative = inhibition) at 10uM” value was -8.19%.

With `O=C(NCc1ccc(F)cc1)C1CCCN(c2cnccn2)C1` (stereo not drawn), the “hERG current change (%, negative = inhibition) at 10uM” value is -65%.

For the compound `COc1ccccc1C(=O)NCC1(c2ccccc2)CCCC1`, the “hERG current change (%, negative = inhibition) at 10uM” value is 1.65%.

In the case of `CCn1c(SCc2nc(-c3ccccc3)no2)nnc1-c1cccs1`, the “hERG current change (%, negative = inhibition) at 10uM” value is listed as -61.2%.

In the case of `CCOC(=O)c1c(NC(=O)CSc2nnc(Cc3csc(N)n3)n2C)sc(C)c1C`, the “hERG current change (%, negative = inhibition) at 10uM” value was -51.8%.

`O=c1c2ccccc2nc(/C=C/c2ccc3c(c2)OCO3)n1-c1ccccc1`: the “hERG current change (%, negative = inhibition) at 10uM” value came to -26%.

As for `O=c1n(Cc2ccccc2F)c2ccccc2n1Cc1ccccc1F`, the “hERG current change (%, negative = inhibition) at 10uM” value is given as 19.4%.

`COc1ccc(-c2noc(CCC(=O)Nc3cc(OC)ccc3OC)n2)cc1`: the “hERG current change (%, negative = inhibition) at 10uM” value worked out at -14.7%.

As to `O=C(CCC1CCN(Cc2ccc(C#CCCO)cc2)CC1)NC1CC1`, the “hERG current change (%, negative = inhibition) at 10uM” value stood at -46.7%.

Turning to `COc1ccc2c(C)c(CCC(=O)NCCCN3CCCC3=O)c(=O)oc2c1C`, the “hERG current change (%, negative = inhibition) at 10uM” value is listed as 1.56%.

As for `COCC(=O)Nc1nc2n(n1)C(c1ccccc1Cl)CC(c1ccc(OC)cc1)N2` (stereo not drawn), the “hERG current change (%, negative = inhibition) at 10uM” value was -18.6%.

As for `CCOC(=O)C1CCN(Cc2cccc(Oc3ccc(Cl)cc3)c2)CC1`, the “hERG current change (%, negative = inhibition) at 10uM” value was 3.3%.

Turning to `COc1ccc(C)cc1NC(=O)C(OC(=O)Cn1cnc2c1c(=O)n(C)c(=O)n2C)c1ccccc1` (stereo not drawn), the “hERG current change (%, negative = inhibition) at 10uM” value was found to be -7.98%.

For `Cc1cc(N2CCC(C(=O)N3CCN(c4cccc(C)c4C)CC3)CC2)n2ncnc2n1`, the “hERG current change (%, negative = inhibition) at 10uM” value was -68.7%.

For the compound `COc1c(C)cc(C(=O)C2CCCN(Cc3cnc(N4CCOCC4)s3)C2)cc1C` (stereo not drawn), the “hERG current change (%, negative = inhibition) at 10uM” value was -8.64%.

The values above are taken from paper PMC4336329 (PLoS ONE, 2015).
